# According to PubChem BioAssay:
# Activity calls are given as the source filed them. Unless noted, how the calls were made is not given here.
# Assays:
# [1] = test system: Wnt5a (protein binding on small-molecule microarray); experiment: Wnt5a binders on small-molecule microarray, primary screen, biophysical, 635/667 nm fluorescence (AID 1142); conditions: 635 nm fluorescence, higher = more signal;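 further: fluorescence read at 667 nm with signal to noise per printed feature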
# [2] = cell viability in Huh7 cells, primary screen, cytotoxicity control for HCV replication inhibitor project, CellTiter-Glo luminescence, basal, 48 h (AID 1143); conditions: Huh7 HCV replicon, higher = more signal, called active from +8 up or from −8 down;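 further: Huh7 hepatoma cells carrying a hepatitis C replication reporter with no stimulus; test concentration not given here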
# [3] = P. aeruginosa biofilm formation inhibitors, primary screen, PAO1 strain, BacTiter-Glo luminescence, LB-PBS (AID 1144); conditions: 12 h, higher = more signal
# [4] = CREB reporter modulators without forskolin, primary screen, cell-based, PC12, CRE-LacZ reporter, unstimulated (AID 1145); conditions: no forskolin, luminescence, 4.5 h, higher = more signal, called active from +8 up or from −8 down
# [5] = CREB reporter modulators under forskolin, primary screen, cell-based, PC12, CRE-LacZ reporter, forskolin-stimulated (AID 1146); conditions: luminescence, 4.5 h, higher = more signal, called active from +8 up or from −8 down;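 further: PC12 cells with 6xCRE LacZ reporter stimulated by forskolin 10 µM; beta-galactosidase reporter signal reflecting CREB driven transcription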
# [6] = molecular target: Streptavidin (Streptomyces avidinii) (UniProt P22629); experiment: streptavidin binders on small-molecule microarray, primary screen, artefact control for SMM compound annotation, biophysical, 635/667 nm fluorescence (AID 1147); conditions: streptavidin binding, higher = more signal;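 further: signal reflects streptavidin binding to arrayed compounds as a control protein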
# [7] = small-molecule binders of probe aInhba, primary screen, biochemical, small-molecule microarray, 635/667 nm fluorescence (AID 1148); conditions: higher = more signal;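 further: score merges 667nm spot fluorescence with signal-to-noise for antibody binding to printed compounds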
# Torsin-1A (Homo sapiens) [8] = molecular target: Torsin-1A (Homo sapiens) (UniProt O14656); experiment: torsin A binders from cell lysate, primary screen, small-molecule microarray, wild-type, 635/667 nm (AID 1149); conditions: COS7 hTOR1A-WT lysate, 635 nm fluorescence, higher = more signal
# Torsin-1A (Homo sapiens) [9] = molecular target: Torsin-1A (Homo sapiens) (UniProt O14656); experiment: small-molecule binders of mutant TOR1A in lysate, primary screen, cell lysate, small-molecule microarray, COS7 lysate, 635/667 nm fluorescence (AID 1150); conditions: COS7 hTOR1A mutant lysate, 635 nm fluorescence, higher = more signal;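 further: score pools 667 nm emission and signal to noise measuring lysate protein binding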
# [10] = test system: Sonic hedgehog protein (Shh); experiment: small-molecule binders of Shh protein, primary screen, biochemical, small-molecule microarray, 635/667 nm fluorescence (AID 1151); conditions: small-molecule microarray binding, 635 nm fluorescence; higher = more signal;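 further: Shh protein binding to compounds spotted on small-molecule microarray slides; score combines spot fluorescence intensity with signal-to-noise across triplicate slides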
# [11] = E. coli DRC41 culture turbidity changes, primary screen, E. coli filamentation inducer project, strain DRC41, OD650, 48 h (AID 1152);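 further: E. coli MC1000 strain DRC41 lacking acrAB efflux pump and sulA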; conditions: E. coli DRC41 (acrAB sulA), higher = more signal, called active from +8 up or from −8 down
# [12] = small-molecule binders of probe aLefty1, primary screen, biochemical, small-molecule microarray, 635/667 nm fluorescence (AID 1153); conditions: higher = more signal;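 further: score merges spot fluorescence with signal-to-noise ratio from the scanned slide images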
# [13] = PSAC antagonists in infected red cells, primary screen, cell-based, P. falciparum Indochina, OD700, 1 h (AID 1154); conditions: P. falciparum Indochina infected RBC osmotic lysis, higher = more signal, called active from +8 up or from −8 down
# [14] = PSAC antagonists in infected red cells, primary screen, cell-based, P. falciparum Indochina, OD700, 2 h (AID 1155);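 further: lysis reports solute entry through the parasite surface anion channel PSAC; channel blockers reduce lysis of infected cells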; conditions: P. falciparum Indochina infected erythrocytes, osmotic lysis OD700; higher = more signal, called active from +8 up or from −8 down
# [15] = osmotic lysis modulators in infected erythrocytes, primary screen, PSAC antagonist project, cell-based, P. falciparum Indochina, OD700, 3 h (AID 1156); conditions: higher = more signal, called active from +8 up or from −8 down
# [16] = PSAC antagonists in infected red cells, primary screen, cell-based, P. falciparum Indochina, OD700, 18 h (AID 1157); conditions: P. falciparum Indochina infected erythrocytes, osmotic lysis OD700, 18 h; higher = more signal, called active from +8 up or from −8 down
# [17] = modulators of S6 phosphorylation in cells, primary screen, cell-based, A549, cytoblot, luminescence, serum-stimulated (AID 1158); conditions: A549 phospho-S6 cytoblot, 5 h, higher = more signal;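 further: serum-stimulated A549 lung adenocarcinoma cells; signal is phosphorylated S6 detected by cytoblot immunostaining with HRP secondary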
# [18] = molecular target: NADPH oxidase 2 (Homo sapiens) (UniProt P04839); experiment: NOX2-dependent H2O2 signal modulators, primary screen, NOX inhibitor project, cell-based, HEK293-NOX2, PMA-stimulated, Amplex Red fluorescence (AID 1159); conditions: 45 min, higher = more signal, called active from +8 up or from −8 down; further: test concentration not given here
# [19] = molecular target: NADPH oxidase 4 (Homo sapiens) (UniProt Q9NPH5); experiment: NOX4-dependent H2O2 signal modulators, primary screen, NOX inhibitor project, cell-based, HEK293-NOX4, tetracycline-induced, Amplex Red fluorescence (AID 1160); conditions: 45 min, higher = more signal, called active from +8 up or from −8 down
# [20] = molecular target: NADPH oxidase 5 (Homo sapiens) (UniProt Q96PH1); experiment: NOX5-dependent H2O2 signal modulators, primary screen, NOX inhibitor project, cell-based, HEK293-NOX5, Amplex Red fluorescence (AID 1161); conditions: HEK293-NOX5, ionomycin, 45 min, higher = more signal
# Chain of NADPH oxidase 5 (Homo sapiens) (Q96PH1 whole entry, looked up): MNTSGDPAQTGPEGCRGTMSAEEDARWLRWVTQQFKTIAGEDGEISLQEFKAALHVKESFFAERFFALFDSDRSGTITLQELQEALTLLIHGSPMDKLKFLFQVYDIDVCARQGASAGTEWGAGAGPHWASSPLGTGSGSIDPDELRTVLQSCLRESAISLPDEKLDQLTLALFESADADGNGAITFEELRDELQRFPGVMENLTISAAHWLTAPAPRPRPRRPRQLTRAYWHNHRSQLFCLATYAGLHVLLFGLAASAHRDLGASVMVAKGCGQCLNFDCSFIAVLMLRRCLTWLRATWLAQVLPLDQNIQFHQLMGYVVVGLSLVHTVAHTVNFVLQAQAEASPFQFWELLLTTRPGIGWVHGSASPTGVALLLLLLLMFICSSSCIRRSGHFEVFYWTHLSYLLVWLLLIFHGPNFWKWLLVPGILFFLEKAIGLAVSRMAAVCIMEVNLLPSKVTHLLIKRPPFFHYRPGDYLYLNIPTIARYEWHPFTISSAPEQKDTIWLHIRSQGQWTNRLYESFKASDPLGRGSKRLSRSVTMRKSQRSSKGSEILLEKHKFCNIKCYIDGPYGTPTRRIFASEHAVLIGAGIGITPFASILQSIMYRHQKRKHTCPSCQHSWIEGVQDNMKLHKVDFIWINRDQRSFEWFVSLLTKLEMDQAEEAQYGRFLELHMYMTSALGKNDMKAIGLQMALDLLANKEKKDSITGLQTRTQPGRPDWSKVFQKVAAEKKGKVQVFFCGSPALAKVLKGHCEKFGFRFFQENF
# Chain of NADPH oxidase 4 (Homo sapiens) (Q9NPH5 whole entry, looked up): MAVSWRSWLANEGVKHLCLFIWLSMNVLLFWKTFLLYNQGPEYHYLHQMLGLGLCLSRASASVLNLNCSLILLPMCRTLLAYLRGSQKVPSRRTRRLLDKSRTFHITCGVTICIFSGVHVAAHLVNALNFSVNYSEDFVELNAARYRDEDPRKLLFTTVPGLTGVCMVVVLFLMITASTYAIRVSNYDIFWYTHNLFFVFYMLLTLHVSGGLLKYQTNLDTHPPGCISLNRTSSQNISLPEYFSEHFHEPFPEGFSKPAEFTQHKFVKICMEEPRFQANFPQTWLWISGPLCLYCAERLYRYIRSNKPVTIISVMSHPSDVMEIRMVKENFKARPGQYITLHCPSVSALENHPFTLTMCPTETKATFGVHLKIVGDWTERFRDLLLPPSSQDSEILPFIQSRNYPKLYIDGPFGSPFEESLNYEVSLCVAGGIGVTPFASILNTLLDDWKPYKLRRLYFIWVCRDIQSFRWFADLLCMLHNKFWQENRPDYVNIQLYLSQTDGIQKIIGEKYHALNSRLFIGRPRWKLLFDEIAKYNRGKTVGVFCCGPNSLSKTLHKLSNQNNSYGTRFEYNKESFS
# Chain of NADPH oxidase 2 (Homo sapiens) (P04839 whole entry, looked up): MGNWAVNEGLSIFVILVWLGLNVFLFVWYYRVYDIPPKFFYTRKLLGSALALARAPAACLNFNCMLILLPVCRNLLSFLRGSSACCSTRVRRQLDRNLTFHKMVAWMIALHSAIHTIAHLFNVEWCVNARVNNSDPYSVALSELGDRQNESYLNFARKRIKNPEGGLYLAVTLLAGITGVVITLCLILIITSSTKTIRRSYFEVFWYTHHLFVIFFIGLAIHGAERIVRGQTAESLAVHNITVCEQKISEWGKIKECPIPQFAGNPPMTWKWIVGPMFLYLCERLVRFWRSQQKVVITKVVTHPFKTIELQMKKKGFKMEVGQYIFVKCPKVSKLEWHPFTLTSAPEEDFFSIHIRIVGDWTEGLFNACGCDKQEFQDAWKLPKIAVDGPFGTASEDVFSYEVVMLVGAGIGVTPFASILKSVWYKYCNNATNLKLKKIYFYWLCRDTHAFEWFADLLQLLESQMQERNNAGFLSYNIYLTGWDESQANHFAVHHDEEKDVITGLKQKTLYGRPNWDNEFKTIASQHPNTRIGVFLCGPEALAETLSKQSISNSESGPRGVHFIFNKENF
# Chain of Streptavidin (Streptomyces avidinii) (P22629 whole entry, looked up): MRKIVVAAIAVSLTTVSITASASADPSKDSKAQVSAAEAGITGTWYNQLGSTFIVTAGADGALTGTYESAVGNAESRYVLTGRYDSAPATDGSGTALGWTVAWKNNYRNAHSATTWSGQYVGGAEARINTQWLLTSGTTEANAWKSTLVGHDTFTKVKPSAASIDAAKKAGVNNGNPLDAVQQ
# Chain of Torsin-1A (Homo sapiens) (O14656 whole entry, looked up): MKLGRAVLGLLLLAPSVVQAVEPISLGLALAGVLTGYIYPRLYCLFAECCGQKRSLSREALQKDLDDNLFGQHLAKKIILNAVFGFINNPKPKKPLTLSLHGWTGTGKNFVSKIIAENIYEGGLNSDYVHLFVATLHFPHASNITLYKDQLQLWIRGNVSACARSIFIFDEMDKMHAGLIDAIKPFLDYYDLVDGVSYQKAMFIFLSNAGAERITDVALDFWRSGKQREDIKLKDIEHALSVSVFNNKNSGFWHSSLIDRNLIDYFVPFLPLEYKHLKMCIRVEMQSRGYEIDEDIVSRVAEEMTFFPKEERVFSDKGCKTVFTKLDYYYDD
smiles,measurement,setting,value
COC(=O)C[C@H]1O[C@]2(C(=O)N(C)c3ccccc32)[C@@H](C)[C@@H]1[Si](C)(C)F,composite z-score,[1],0.56
same,z-score,[2],-1.18 (inactive)
same,z-score,[3],-0.852 (inactive)
same,z-score,[4],1.03 (inactive)
same,z-score,[5],-0.383 (inactive)
same,composite z-score,[6],0.454
same,composite z-score,[7],0.0301
same,composite z-score,Torsin-1A (Homo sapiens) [8],0.142
same,composite z-score,Torsin-1A (Homo sapiens) [9],0.164
same,composite z-score,[10],1.79
same,z-score,[11],2.91 (inactive)
same,composite z-score,[12],0.0982
same,z-score,[13],-0.0899 (inactive)
same,z-score,[14],-0.562 (inactive)
same,z-score,[15],-0.338 (inactive)
same,z-score,[16],-2.12 (inactive)
same,z-score,[17],1.26
same,z-score,[18],-0.771 (inactive)
same,z-score,[19],0.555 (inactive)
same,z-score,[20],1.45
COC(=O)[C@@]1(Cc2ccc(OC)cc2)[C@H]2c3cc(C(=O)N(C)C)n(Cc4ccccn4)c3C[C@H]2CN1C(=O)c1ccccc1,composite z-score,[1],0.164
same,z-score,[2],-1.17 (inactive)
same,z-score,[3],0.691 (inactive)
same,z-score,[4],1.16 (inactive)
same,z-score,[5],0.97 (inactive)
same,composite z-score,[6],2.57
same,composite z-score,[7],0.322
same,composite z-score,Torsin-1A (Homo sapiens) [8],0.192
same,composite z-score,Torsin-1A (Homo sapiens) [9],1.59
same,composite z-score,[10],-0.403
same,z-score,[11],-1.76 (inactive)
same,composite z-score,[12],0.771
same,z-score,[13],1.63 (inactive)
same,z-score,[14],0.463 (inactive)
same,z-score,[15],1.01 (inactive)
same,z-score,[16],0.863 (inactive)
same,z-score,[17],0.704
same,z-score,[18],0.188 (inactive)
same,z-score,[19],-1.32 (inactive)
same,z-score,[20],-2.73
CN1C(=O)C2C=CC(C(O)C3CC=CCC3)N(N(c3ccccc3)c3ccccc3)C2C1=O (stereo not given),composite z-score,[1],0.155
same,z-score,[2],0.909 (inactive)
same,z-score,[3],0.472 (inactive)
same,z-score,[4],0.629 (inactive)
same,z-score,[5],0.47 (inactive)
same,composite z-score,[6],0.184
same,composite z-score,[7],0.027
same,composite z-score,Torsin-1A (Homo sapiens) [8],0.36
same,composite z-score,Torsin-1A (Homo sapiens) [9],-0.368
same,composite z-score,[10],0.0122
same,z-score,[11],-0.866 (inactive)
same,composite z-score,[12],0.329
same,z-score,[13],0.19 (inactive)
same,z-score,[14],1.01 (inactive)
same,z-score,[15],-0.255 (inactive)
same,z-score,[16],1.29 (inactive)
same,z-score,[17],-0.496
same,z-score,[18],-0.625 (inactive)
same,z-score,[19],0.21 (inactive)
same,z-score,[20],0.224
C=C(C)[C@@H]1CC=C(C(O)C2C=CC3C(=O)N(C)C(=O)C3N2Nc2ccccc2)CC1 (stereo not given in full),composite z-score,[1],0.297
same,z-score,[2],0.435 (inactive)
same,z-score,[3],-0.309 (inactive)
same,z-score,[4],0.626 (inactive)
same,z-score,[5],1.26 (inactive)
same,composite z-score,[6],0.178
same,composite z-score,[7],0.0013
same,composite z-score,Torsin-1A (Homo sapiens) [8],0.425
same,composite z-score,Torsin-1A (Homo sapiens) [9],0.385
same,composite z-score,[10],1.89
same,z-score,[11],-1.54 (inactive)
same,composite z-score,[12],0.42
same,z-score,[13],1.89 (inactive)
same,z-score,[14],0.344 (inactive)
same,z-score,[15],0.683 (inactive)
same,z-score,[16],1.59 (inactive)
same,z-score,[17],-0.549
same,z-score,[18],-1.1 (inactive)
same,z-score,[19],-2.76 (inactive)
same,z-score,[20],-2.23
CN(C)CCCCCCNC(=O)[C@H]1C[C@H]2C(=O)N[C@@H](CCCCN)C(=O)N2[C@H]1c1cccc(OCCO)c1,composite z-score,[1],1.73
same,z-score,[2],0.0574 (inactive)
same,z-score,[3],0.949 (inactive)
same,z-score,[4],0.688 (inactive)
same,z-score,[5],0.691 (inactive)
same,composite z-score,[6],2.14
same,composite z-score,[7],0.778
same,composite z-score,Torsin-1A (Homo sapiens) [8],3.76
same,composite z-score,Torsin-1A (Homo sapiens) [9],3.35
same,composite z-score,[10],1.43
same,z-score,[11],-0.497 (inactive)
same,composite z-score,[12],2.71
same,z-score,[13],2.2 (inactive)
same,z-score,[14],0.192 (inactive)
same,z-score,[15],0.32 (inactive)
same,z-score,[16],0.229 (inactive)
same,z-score,[17],-0.268
same,z-score,[18],1.65 (inactive)
same,z-score,[19],1.03 (inactive)
same,z-score,[20],1.24
C=CCNC(=O)[C@@H]1[C@H]2C(=O)O[C@H](c3ccccc3)[C@H](c3ccccc3)N2[C@H](c2ccc(O)cc2)[C@@]12C(=O)N(C(=O)OCCOC)c1ccc(C#CCNC(N)=O)cc12,composite z-score,[1],0.468
same,z-score,[2],-2.23 (inactive)
same,z-score,[3],-0.298 (inactive)
same,z-score,[4],0.35 (inactive)
same,z-score,[5],0.273 (inactive)
same,composite z-score,[6],0.61
same,composite z-score,[7],-0.131
same,composite z-score,Torsin-1A (Homo sapiens) [8],0.699
same,composite z-score,Torsin-1A (Homo sapiens) [9],0.594
same,composite z-score,[10],1.45
same,z-score,[11],0.411 (inactive)
same,composite z-score,[12],0.0012
same,z-score,[13],0.691 (inactive)
same,z-score,[14],-0.836 (inactive)
same,z-score,[15],0.537 (inactive)
same,z-score,[16],-1.18 (inactive)
same,z-score,[17],1.32
same,z-score,[18],1.08 (inactive)
same,z-score,[19],0.438 (inactive)
same,z-score,[20],0.421
C=C[C@H](CO[Si](CC)(CC)CC)N(Cc1ccc(OC(C)=O)c(OC)c1)S(=O)(=O)c1ccc(Br)cc1,composite z-score,[1],0.157
same,z-score,[2],-4.96 (inactive)
same,z-score,[3],0.451 (inactive)
same,z-score,[4],-0.263 (inactive)
same,z-score,[5],0.685 (inactive)
same,composite z-score,[6],1.61
same,composite z-score,[7],0.403
same,composite z-score,Torsin-1A (Homo sapiens) [8],0.837
same,composite z-score,Torsin-1A (Homo sapiens) [9],0.671
same,composite z-score,[10],1.15
same,z-score,[11],0.719 (inactive)
same,composite z-score,[12],0.698
same,z-score,[13],-0.0878 (inactive)
same,z-score,[14],-0.231 (inactive)
same,z-score,[15],-0.738 (inactive)
same,z-score,[16],-1.39 (inactive)
same,z-score,[17],0.674
same,z-score,[18],-2 (inactive)
same,z-score,[19],-0.928 (inactive)
same,z-score,[20],-1.27
COc1ccc(CCNC(=O)[C@@H]2c3ccccc3C(=O)N(Cc3ccccc3Cl)[C@H]2c2ccc(CO)cc2)cc1,composite z-score,[1],0.177
same,z-score,[2],-0.124 (inactive)
same,z-score,[3],0.603 (inactive)
same,z-score,[4],0.701 (inactive)
same,z-score,[5],-0.977 (inactive)
same,composite z-score,[6],-0.001
same,composite z-score,[7],-0.0645
same,composite z-score,Torsin-1A (Homo sapiens) [8],0.25
same,composite z-score,Torsin-1A (Homo sapiens) [9],0.0327
same,composite z-score,[10],-0.214
same,z-score,[11],-0.497 (inactive)
same,composite z-score,[12],-0.0999
same,z-score,[13],3.59 (inactive)
same,z-score,[14],0.474 (inactive)
same,z-score,[15],0.209 (inactive)
same,z-score,[16],-0.11 (inactive)
same,z-score,[17],-0.144
same,z-score,[18],-3.49 (inactive)
same,z-score,[19],0.151 (inactive)
same,z-score,[20],-2.46
